# Assay results taken from the supplement of paper PMC8728848.
# Many of the other results were omitted from the sample, so the strongest signals are more common in it than they were.
# B1: Epa11 (Candida glabrata) (protein)
# chain: MGSSHHHHHHSSGLVPRGSHMASSNAPNYPVGCSPSVGTQLTPGLSLEVYAYPMDGNNGYCWNATYKDPEFPRSGYLKNKLLGKADGVVGPLNFLAKNKDCSPKVDTLPAGFNFPQPITVTNFTMVLFGYLAPKQSGKYTFKLLADDLLLLNLGATNAFDCCNREATKNNLGEFLAYNLWPNQDKNVTVYLEKGVYYPLRLFFNNRDGGSQLDFSYYFNDSPAPLTDFSGMFFSVPDGAECPARI
# Key:
# Assay in all cases: glycan array binding signal (z-score within array); higher = stronger binding
# Details in all cases: glycan notation: IUPAC condensed, linker removed
# [1] = target: GlcA3S(b1-3)Gal(b1-4)GlcNAc(b1-2)Man
# Procedure, shortened: (§1)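 The Consortium for Functional Glycomics database supplied 3228 glycan arrays, of which those lacking an available protein sequence were dropped. The binding signal, a within-array Z-score, was averaged across arrays of the same protein sequence and across linkers. Negative scores can be read as non-binding.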
# [2] = target: GlcA3S(b1-3)Gal(b1-4)GlcNAc(b1-3)Gal(b1-4)Glc
# Procedure, shortened: as §1
# [3] = target: GlcNAc(a1-4)Gal(b1-4)GalNAc
# Procedure, shortened: as §1
# [4] = target: GlcNAc(a1-4)Gal(b1-4)GlcNAc(b1-3)Gal(b1-4)[Fuc(a1-3)]GlcNAc(b1-3)Gal(b1-4)[Fuc(a1-3)]GlcNAc
# Procedure, shortened: as §1
# [5] = target: GlcNAc(b1-2)[GlcNAc(b1-4)]Man(a1-3)[GlcNAc(b1-4)][GlcNAc(b1-2)[GlcNAc(b1-6)]Man(a1-6)]Man(b1-4)GlcNAc(b1-4)[Fuc(a1-6)]GlcNAc
# Procedure, shortened: as §1
# [6] = target: GlcNAc(b1-3)Gal(b1-4)GlcNAc(b1-3)Gal(b1-4)GlcNAc(b1-3)Gal(b1-4)GlcNAc(b1-2)Man(a1-3)[GlcNAc(b1-3)Gal(b1-4)GlcNAc(b1-3)Gal(b1-4)GlcNAc(b1-3)Gal(b1-4)GlcNAc(b1-2)Man(a1-6)]Man(b1-4)GlcNAc(b1-4)GlcNAc
# Procedure, shortened: as §1
# [7] = target: GlcNAc(b1-6)GalNAc
# Procedure, shortened: as §1
# [8] = target: Man(a1-3)[Man(a1-6)]Man(b1-4)GlcNAc(b1-4)[Fuc(a1-6)]GlcNAc
# Procedure, shortened: as §1
# [9] = target: Neu5Ac(a2-3)Gal(b1-3)GlcNAc(b1-2)Man
# Procedure, shortened: as §1
# [10] = target: Neu5Ac(a2-3)Gal(b1-3)GlcNAc(b1-2)Man(a1-3)[GlcNAc(b1-4)][Neu5Ac(a2-3)Gal(b1-3)GlcNAc(b1-2)Man(a1-6)]Man(b1-4)GlcNAc(b1-4)GlcNAc
# Procedure, shortened: as §1
# [11] = target: Neu5Ac(a2-3)Gal(b1-3)GlcNAc(b1-3)GalNAc
# Procedure, shortened: as §1
# [12] = target: Neu5Ac(a2-3)Gal(b1-3)GlcNAc(b1-6)GalNAc
# Procedure, shortened: as §1
# [13] = target: Neu5Ac(a2-3)Gal(b1-3)[Fuc(a1-4)]GlcNAc
# Procedure, shortened: as §1
# [14] = target: Neu5Ac(a2-3)Gal(b1-4)GlcNAc(b1-2)Man(a1-3)[Neu5Ac(a2-6)Gal(b1-4)GlcNAc(b1-2)Man(a1-6)]Man(b1-4)GlcNAc(b1-4)GlcNAc
# Procedure, shortened: as §1
# [15] = target: Neu5Ac(a2-3)Gal(b1-4)GlcNAc(b1-3)Gal
# Procedure, shortened: as §1
# [16] = target: Neu5Ac(a2-3)Gal(b1-4)GlcNAc(b1-3)Gal(b1-4)GlcNAc(b1-6)[Gal(b1-3)]GalNAc
# Procedure, shortened: as §1
# [17] = target: Neu5Ac(a2-6)Gal(b1-4)GlcNAc(b1-2)Man(a1-3)[Neu5Ac(a2-6)Gal(b1-4)GlcNAc(b1-2)Man(a1-6)]Man(b1-4)GlcNAc(b1-4)GlcNAc
# Procedure, shortened: as §1
# [18] = target: Neu5Ac(a2-6)GlcNAc(b1-4)GlcNAc(b1-4)GlcNAc
# Procedure, shortened: as §1
# [19] = target: Neu5Ac(b2-6)GalNAc
# Procedure, shortened: as §1
# [20] = target: Neu5Gc(a2-3)Gal(b1-3)GlcNAc
# Procedure, shortened: as §1
# [21] = target: Neu5Gc(a2-3)Gal(b1-4)GlcNAc
# Procedure, shortened: as §1
# [22] = target: Neu5Gc(a2-6)GalNAc
# Procedure, shortened: as §1
binder,measurement,setting,value
B1,glycan array binding signal (z-score),[1],0.356
same,glycan array binding signal (z-score),[2],-0.579
same,glycan array binding signal (z-score),[3],-0.891
same,glycan array binding signal (z-score),[4],0.211
same,glycan array binding signal (z-score),[5],2.33
same,glycan array binding signal (z-score),[6],-0.16
same,glycan array binding signal (z-score),[7],-0.586
same,glycan array binding signal (z-score),[8],5.52
same,glycan array binding signal (z-score),[9],-0.819
same,glycan array binding signal (z-score),[10],2.81
same,glycan array binding signal (z-score),[11],0.127
same,glycan array binding signal (z-score),[12],0.52
same,glycan array binding signal (z-score),[13],-0.534
same,glycan array binding signal (z-score),[14],-0.573
same,glycan array binding signal (z-score),[15],-0.477
same,glycan array binding signal (z-score),[16],-0.079
same,glycan array binding signal (z-score),[17],-0.433
same,glycan array binding signal (z-score),[18],-0.053
same,glycan array binding signal (z-score),[19],-0.375
same,glycan array binding signal (z-score),[20],0.029
same,glycan array binding signal (z-score),[21],-0.644
same,glycan array binding signal (z-score),[22],-0.604
